The record followed here is PubChem BioAssay (EPA / NIEHS).

Inconclusive results are not listed. Active and inactive are the calls of the source. Rule for the calls, unless noted: active = hit-call score of the fitted dose curve at least 0.9, where 1 is the maximum; inactive = score below 0.9.

In experiment [1] the target is Aryl hydrocarbon receptor (Homo sapiens) (UniProt P35869). Kind of experiment: ATG_Ahr_CIS: Attagene CIS-FACTORIAL HepG2 Assay for human Aryl Hydrocarbon Receptor (Ahr) (AID 2282930). Particulars: HepG2 AhR cis-factorial reporter transcription; actives raise or lower the signal. A digest of the protocol: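 Values derive from bidirectional fitting against DMSO negative control. Underlying signal: cis-element reporter mRNA in transiently transfected HepG2, harvested 24 h post-dose and measured by RT-PCR plus capillary electrophoresis.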

Experiment [2] is described as follows: ATG_BRE_CIS: Attagene CIS-FACTORIAL HepG2 Assay for human Bone Morphogenetic Protein (BMP) Response Element (BRE) (AID 2282933). The settings on record: HepG2 BMP response element reporter, Attagene transcription factor profiling; actives raise or lower the signal. A digest of the protocol: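 A HepG2 multiplex reporter system measured inducible reporter mRNA 24 h post-dosing. Detection: RT-PCR, 6-FAM primer extension, HpaI digestion, capillary electrophoresis. Activity fitted bidirectionally relative to DMSO.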

Experiment [3] in a line: ATG_M_61_CIS: Attagene CIS-FACTORIAL HepG2 Assay for M61 Transcription Factor (Internal Marker) (AID 2282937). Particulars: HepG2 Attagene CIS-FACTORIAL M61 internal marker reporter; actives raise or lower the signal. The gist of the method: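 Fluorescence from labelled cDNA fragments, separated by capillary electrophoresis, quantifies reporter induction. HepG2 cells bearing transiently transfected cis-promoter MRTUs were incubated with test chemical for 24 h; DMSO defined baseline for gain/loss fitting.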

The nature of experiment [4]: ATG_EGR_CIS: Attagene CIS-FACTORIAL HepG2 Assay for human Early Growth Response 1 (EGR1) (AID 2282938). Particulars: HepG2 Attagene CIS-FACTORIAL EGR reporter mRNA; actives raise or lower the signal. A digest of the protocol:
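Cell-based multiplex transcription assay: HepG2 carrying transfected cis-element reporter units, 24 h chemical treatment. Fluorescence from capillary electrophoresis of RT-PCR products gives mRNA levels; fitting is bidirectional relative to DMSO.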

Experiment [5] in a line: ATG_GRE_CIS: Attagene CIS-FACTORIAL HepG2 Assay for human Glucocorticoid Response Elements (GRE) (AID 2282947). The settings on record: HepG2 GRE cis-reporter, Attagene multiplex mRNA; actives raise or lower the signal. The gist of the method: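 Cells (HepG2) bearing transfected cis-promoter reporter transcription units were treated with chemical for 24 hours. Reporter mRNA was measured via RT-PCR with capillary electrophoresis, and activity was fitted in both directions relative to DMSO.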

A short description of experiment [6]: ATG_M_06_CIS: Attagene CIS-FACTORIAL HepG2 Assay for M06 Transcription Factor (Internal Marker) (AID 2282950). The settings on record: HepG2 Attagene CIS-FACTORIAL M06 internal marker reporter; actives raise or lower the signal. The gist of the method:
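Cells (HepG2, transiently carrying cis-driven reporter units) receive chemical for 24 h before RNA isolation. Reporter cDNA is PCR-amplified, FAM-labelled by primer extension, HpaI-digested and sized on a capillary analyser.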

The target of experiment [7] is Hypoxia-inducible factor 1-alpha (Homo sapiens) (UniProt Q16665). Description: ATG_HIF1a_CIS: Attagene CIS-FACTORIAL HepG2 Assay for human Hypoxia Inducible Factor 1 (HIF1A) (AID 2282951). The settings on record: HepG2 Attagene cis-factorial HIF1a reporter transcription; actives raise or lower the signal. A digest of the protocol:
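In this multiplexed cell assay, HepG2 cells bearing transfected cis reporters are dosed for 24 h and reporter mRNA is read by RT-PCR plus capillary electrophoresis; signal increases and decreases are both scored against DMSO.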

The nature of experiment [8]: ATG_TGFb_CIS: Attagene CIS-FACTORIAL HepG2 Assay for human Transforming Growth Factor (TGF) (AID 2282967). Particulars: HepG2 Attagene CIS TGFb reporter, mRNA transcription; actives raise or lower the signal. A digest of the protocol: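 Liver HepG2 line, cis-factorial reporter panel, 24 h dosing. Quantitation: RT-PCR products labeled with 6-FAM, cut with HpaI, resolved by capillary electrophoresis; DMSO-referenced bidirectional analysis.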

Experiment [9] concerns the target Transcriptional activator Myb (Homo sapiens) (UniProt P10242). Description: ATG_Myb_CIS: Attagene CIS-FACTORIAL HepG2 Assay for human Myeloblastosis (Myb) Proto-Oncogene Transcription Factor (AID 2282986). Particulars: HepG2 Attagene CIS-FACTORIAL Myb reporter transcription; actives raise or lower the signal. A digest of the protocol:
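Fluorescence signals from capillary electrophoresis of RT-PCR-amplified reporter cDNA give the read-out. Cells: HepG2 transfected with multiple cis-regulated reporter units. Exposure lasts 24 hours; DMSO defines baseline for gain or loss of signal.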

Experiment [10] concerns the target Nuclear respiratory factor 1 (Homo sapiens) (UniProt Q16656). Description: ATG_NRF1_CIS: Attagene CIS-FACTORIAL HepG2 Assay for human Nuclear Respiratory Factor 1 (NRF1) Orphan Gene (AID 2282987). Particulars: HepG2 NRF1 cis-element reporter, Attagene multiplex; actives raise or lower the signal. The gist of the method: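 Transcriptional reporter readout, one component of a 52-endpoint multiplexed HepG2 panel. Exposure 24 h; mRNA detected via RT-PCR and fluorescent capillary electrophoresis; fitting in both directions against DMSO.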

Experiment [11] can be described thus: ATG_NFI_CIS: Attagene CIS-FACTORIAL HepG2 Assay for human Nuclear Factor I (NFI) (AID 2282989). Particulars: HepG2 cis-regulatory reporter, NFI response element transcription; actives raise or lower the signal. A digest of the protocol:
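Transfected HepG2 liver cells, exposed 24 h, supplied total RNA for oligo(dT) reverse transcription and reporter-specific PCR. Labelled, HpaI-cut fragments were sized by capillary electrophoresis; DMSO set the baseline for bidirectional fitting.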

In experiment [12] the target is Myc proto-oncogene protein (Homo sapiens) (UniProt P01106). Kind of experiment: ATG_Myc_CIS: Attagene CIS-FACTORIAL HepG2 Assay for human Myelocytomatosis (Myc) Proto-Oncogene Transcription Factor (AID 2282990). Particulars: HepG2, Attagene cis-reporter transcription factor activity; actives raise or lower the signal. The gist of the method: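 Multiplexed cis-reporter transcription in HepG2 cells after 24 h chemical treatment. Reporter mRNA measured by RT-PCR and capillary electrophoresis fluorescence; activity fitted bidirectionally against DMSO control.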

A short description of experiment [13]: ATG_NF_kB_CIS: Attagene CIS-FACTORIAL HepG2 Assay for human Nuclear Factor Kappa B (NF-kB) (AID 2282991). The settings on record: HepG2 Attagene cis-factorial NF-kB reporter mRNA; actives raise or lower the signal. A digest of the protocol:
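HepG2, transient multi-reporter transfection, cis promoter elements (endogenous TFs). 24 h exposure. Total RNA → RT → PCR → 6-FAM label → HpaI → CE. Gain/loss vs DMSO.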

Experiment [14] is described as follows: ATG_NRF2_ARE_CIS: Attagene CIS-FACTORIAL HepG2 Assay for human Nuclear Factor Erythroid 2 Related Factor 2 (NFR2) response to Antioxidant Response Elements (ARE) (AID 2282992). Particulars: HepG2 Attagene ARE/NRF2 reporter, transcription factor activity; actives raise or lower the signal. The gist of the method:
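Fluorescence intensity of reporter-specific cDNA fragments, separated by capillary electrophoresis, reflects mRNA induction in transfected HepG2 cells at 24 h. Activity is fitted bidirectionally, DMSO serving as baseline.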

Experiment [15] in a line: ATG_Oct_MLP_CIS: Attagene CIS-FACTORIAL HepG2 Assay for human Octamer-Binding Transcription Factor (Oct) (AID 2282993). The settings on record: HepG2 Attagene cis-factorial Oct reporter, mRNA; actives raise or lower the signal. The gist of the method:
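Using HepG2 cells bearing transfected cis-reporter constructs, mRNA induction was read after 24 h by fluorescent RT-PCR and capillary electrophoresis, with DMSO defining baseline for gain- or loss-of-signal fits.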

Experiment [16] can be described thus: ATG_XTT_Cytotoxicity: Cytotoxicity Assessment in the Attagene TRANS-FACTORIAL HepG2 Assay (AID 2283584; active = hit-call score of the fitted dose curve at least 0.9, where 1 is the maximum). The gist of the method:
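Viability endpoint from XTT after 24 h chemical exposure of reporter-transfected human HepG2 liver cells; signal loss fitted relative to DMSO negative control.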

Experiment [17] in a line: ATG_VDRE_CIS: Attagene CIS-FACTORIAL HepG2 Assay for human Vitamin D Receptor Element (VDRE) (AID 2282968). Particulars: HepG2 VDRE cis-reporter transcription, actives raise or lower the signal. The gist of the method: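 Steps: transfect HepG2 with multiple reporter transcription units; dose chemicals 24 h; isolate RNA; RT-PCR; label with 6-FAM primer extension; HpaI digest; capillary electrophoresis. Curves fitted both directions against DMSO.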

Experiment [18] concerns the target Cellular tumor antigen p53 (Homo sapiens) (UniProt P04637). Description: ATG_p53_CIS: Attagene CIS-FACTORIAL HepG2 Assay for human p53 Transcription Factor (AID 2282994). Particulars: HepG2 p53 cis-element reporter, Attagene mRNA; actives raise or lower the signal. A digest of the protocol:
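Transiently transfected HepG2 (multiple cis reporter transcription units); exposure 24 h; reporter RNA via RT-PCR, 6-FAM extension, 2 h HpaI digest at 37 C, CE detection; DMSO baseline.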

Experiment [19] deals with Nuclear receptor subfamily 1 group I member 2 (Homo sapiens) (UniProt O75469). Kind of experiment: ATG_PXR_TRANS: Attagene TRANS-FACTORIAL HepG2 Assay for human Pregnane X Receptor (PXR) (AID 2283008; active = hit-call score of the fitted dose curve at least 0.9, where 1 is the maximum). The gist of the method:
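Transient HepG2 transfectants carrying multiplexed reporter transcription units; PXR activity read through a Gal4 chimera. 24 h exposure. RT-PCR/CE fluorescence; upward curve fit referenced to DMSO.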

A short description of experiment [20]: ATG_MRE_CIS: Attagene CIS-FACTORIAL HepG2 Assay for human Metal Responsive Element (MRE) (AID 2282954). Particulars: HepG2 MRE cis-reporter transcription, Attagene multiplex; actives raise or lower the signal. A digest of the protocol: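 Cells were transfected with cis-promoter reporter transcription units, then dosed for 24 h. RNA was reverse-transcribed, amplified, fluorescently labelled and resolved by capillary electrophoresis, and activity was fitted in both directions relative to DMSO.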

Sequence of Nuclear receptor subfamily 1 group I member 2 (Homo sapiens) (O75469 whole entry, looked up, the tested form may be a part): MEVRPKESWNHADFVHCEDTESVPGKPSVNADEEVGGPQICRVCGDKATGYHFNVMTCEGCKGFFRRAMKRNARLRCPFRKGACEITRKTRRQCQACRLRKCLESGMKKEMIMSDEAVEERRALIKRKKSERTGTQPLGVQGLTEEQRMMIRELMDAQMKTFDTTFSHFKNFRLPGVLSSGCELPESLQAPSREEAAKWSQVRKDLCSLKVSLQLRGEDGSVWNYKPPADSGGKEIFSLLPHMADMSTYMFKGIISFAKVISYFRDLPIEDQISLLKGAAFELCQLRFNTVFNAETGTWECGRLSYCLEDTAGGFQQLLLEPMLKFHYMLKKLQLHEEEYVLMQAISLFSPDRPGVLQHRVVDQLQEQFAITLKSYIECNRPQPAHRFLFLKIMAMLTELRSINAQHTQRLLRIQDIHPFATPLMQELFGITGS
Sequence of Nuclear respiratory factor 1 (Homo sapiens) (Q16656 whole entry, looked up): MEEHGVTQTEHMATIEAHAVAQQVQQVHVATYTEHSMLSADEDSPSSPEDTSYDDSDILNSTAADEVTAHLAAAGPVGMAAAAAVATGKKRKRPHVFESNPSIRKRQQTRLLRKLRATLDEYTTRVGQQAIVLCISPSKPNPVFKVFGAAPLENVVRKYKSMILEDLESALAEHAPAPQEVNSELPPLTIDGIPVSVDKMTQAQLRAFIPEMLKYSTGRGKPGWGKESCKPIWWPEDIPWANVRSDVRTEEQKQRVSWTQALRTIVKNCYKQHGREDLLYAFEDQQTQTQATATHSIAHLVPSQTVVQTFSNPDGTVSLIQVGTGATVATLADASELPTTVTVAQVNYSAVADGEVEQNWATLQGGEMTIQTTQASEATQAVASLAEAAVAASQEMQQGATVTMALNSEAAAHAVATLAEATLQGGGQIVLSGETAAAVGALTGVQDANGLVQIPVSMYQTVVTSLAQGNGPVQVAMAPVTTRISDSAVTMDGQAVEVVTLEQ
Sequence of Hypoxia-inducible factor 1-alpha (Homo sapiens) (Q16665 whole entry, looked up): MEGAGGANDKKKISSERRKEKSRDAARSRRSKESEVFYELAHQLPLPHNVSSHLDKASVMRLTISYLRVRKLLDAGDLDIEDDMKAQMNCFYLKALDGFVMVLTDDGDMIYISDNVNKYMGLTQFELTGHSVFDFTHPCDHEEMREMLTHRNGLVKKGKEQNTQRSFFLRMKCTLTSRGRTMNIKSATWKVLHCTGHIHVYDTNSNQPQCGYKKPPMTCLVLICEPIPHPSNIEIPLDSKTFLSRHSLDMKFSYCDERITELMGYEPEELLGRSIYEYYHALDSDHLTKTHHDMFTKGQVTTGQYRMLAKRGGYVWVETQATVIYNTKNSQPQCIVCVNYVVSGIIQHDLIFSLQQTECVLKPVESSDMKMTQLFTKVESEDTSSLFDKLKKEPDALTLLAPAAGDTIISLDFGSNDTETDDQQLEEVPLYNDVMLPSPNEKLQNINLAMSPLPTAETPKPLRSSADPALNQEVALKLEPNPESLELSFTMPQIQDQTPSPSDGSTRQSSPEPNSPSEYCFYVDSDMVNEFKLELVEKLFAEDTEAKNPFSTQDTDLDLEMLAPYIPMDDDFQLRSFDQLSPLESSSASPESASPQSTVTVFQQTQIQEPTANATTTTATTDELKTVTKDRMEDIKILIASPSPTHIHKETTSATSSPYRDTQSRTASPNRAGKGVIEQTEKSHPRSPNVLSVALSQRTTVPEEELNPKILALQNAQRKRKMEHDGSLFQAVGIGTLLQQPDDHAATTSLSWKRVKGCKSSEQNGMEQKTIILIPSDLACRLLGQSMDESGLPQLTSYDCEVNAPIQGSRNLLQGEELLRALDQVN
Sequence of Transcriptional activator Myb (Homo sapiens) (P10242 whole entry, looked up): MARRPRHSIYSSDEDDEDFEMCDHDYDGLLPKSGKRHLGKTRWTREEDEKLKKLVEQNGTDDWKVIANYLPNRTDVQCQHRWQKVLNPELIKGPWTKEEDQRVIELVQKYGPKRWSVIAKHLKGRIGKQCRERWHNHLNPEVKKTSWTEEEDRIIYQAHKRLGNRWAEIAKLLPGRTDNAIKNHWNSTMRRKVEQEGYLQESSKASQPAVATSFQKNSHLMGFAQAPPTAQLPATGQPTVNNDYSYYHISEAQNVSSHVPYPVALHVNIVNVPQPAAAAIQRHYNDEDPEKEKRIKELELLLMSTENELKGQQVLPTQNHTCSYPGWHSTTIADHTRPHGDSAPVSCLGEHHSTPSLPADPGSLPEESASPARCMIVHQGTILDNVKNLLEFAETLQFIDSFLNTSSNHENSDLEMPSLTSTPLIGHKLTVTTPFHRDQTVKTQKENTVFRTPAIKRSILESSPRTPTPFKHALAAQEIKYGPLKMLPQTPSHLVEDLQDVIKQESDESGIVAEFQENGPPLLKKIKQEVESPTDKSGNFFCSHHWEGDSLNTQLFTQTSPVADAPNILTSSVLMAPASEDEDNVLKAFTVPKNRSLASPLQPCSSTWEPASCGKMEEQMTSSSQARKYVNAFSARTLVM
Sequence of Myc proto-oncogene protein (Homo sapiens) (P01106 whole entry, looked up): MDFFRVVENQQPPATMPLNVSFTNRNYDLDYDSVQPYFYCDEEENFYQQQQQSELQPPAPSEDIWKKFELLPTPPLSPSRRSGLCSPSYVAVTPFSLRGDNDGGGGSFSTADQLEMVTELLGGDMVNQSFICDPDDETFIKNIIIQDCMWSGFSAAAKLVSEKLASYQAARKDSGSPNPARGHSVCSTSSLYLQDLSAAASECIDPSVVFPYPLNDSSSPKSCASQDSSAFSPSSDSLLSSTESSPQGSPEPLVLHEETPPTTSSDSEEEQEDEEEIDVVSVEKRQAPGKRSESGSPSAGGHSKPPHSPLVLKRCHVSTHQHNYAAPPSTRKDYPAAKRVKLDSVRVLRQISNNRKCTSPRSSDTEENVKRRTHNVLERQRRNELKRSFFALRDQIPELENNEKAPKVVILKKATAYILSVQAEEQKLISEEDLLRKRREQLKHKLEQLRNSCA
Sequence of Cellular tumor antigen p53 (Homo sapiens) (P04637 whole entry, looked up): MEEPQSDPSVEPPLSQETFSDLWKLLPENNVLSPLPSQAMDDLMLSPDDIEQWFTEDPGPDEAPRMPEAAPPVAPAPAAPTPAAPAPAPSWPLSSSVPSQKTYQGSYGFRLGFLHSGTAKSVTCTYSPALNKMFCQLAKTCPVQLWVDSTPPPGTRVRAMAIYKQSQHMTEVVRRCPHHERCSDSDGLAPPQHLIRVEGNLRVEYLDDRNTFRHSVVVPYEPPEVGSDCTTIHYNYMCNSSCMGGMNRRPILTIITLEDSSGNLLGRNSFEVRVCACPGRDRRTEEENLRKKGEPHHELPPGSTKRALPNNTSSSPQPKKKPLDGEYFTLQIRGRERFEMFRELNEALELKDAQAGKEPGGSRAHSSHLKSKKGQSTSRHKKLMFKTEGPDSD
Sequence of Aryl hydrocarbon receptor (Homo sapiens) (P35869 whole entry, looked up): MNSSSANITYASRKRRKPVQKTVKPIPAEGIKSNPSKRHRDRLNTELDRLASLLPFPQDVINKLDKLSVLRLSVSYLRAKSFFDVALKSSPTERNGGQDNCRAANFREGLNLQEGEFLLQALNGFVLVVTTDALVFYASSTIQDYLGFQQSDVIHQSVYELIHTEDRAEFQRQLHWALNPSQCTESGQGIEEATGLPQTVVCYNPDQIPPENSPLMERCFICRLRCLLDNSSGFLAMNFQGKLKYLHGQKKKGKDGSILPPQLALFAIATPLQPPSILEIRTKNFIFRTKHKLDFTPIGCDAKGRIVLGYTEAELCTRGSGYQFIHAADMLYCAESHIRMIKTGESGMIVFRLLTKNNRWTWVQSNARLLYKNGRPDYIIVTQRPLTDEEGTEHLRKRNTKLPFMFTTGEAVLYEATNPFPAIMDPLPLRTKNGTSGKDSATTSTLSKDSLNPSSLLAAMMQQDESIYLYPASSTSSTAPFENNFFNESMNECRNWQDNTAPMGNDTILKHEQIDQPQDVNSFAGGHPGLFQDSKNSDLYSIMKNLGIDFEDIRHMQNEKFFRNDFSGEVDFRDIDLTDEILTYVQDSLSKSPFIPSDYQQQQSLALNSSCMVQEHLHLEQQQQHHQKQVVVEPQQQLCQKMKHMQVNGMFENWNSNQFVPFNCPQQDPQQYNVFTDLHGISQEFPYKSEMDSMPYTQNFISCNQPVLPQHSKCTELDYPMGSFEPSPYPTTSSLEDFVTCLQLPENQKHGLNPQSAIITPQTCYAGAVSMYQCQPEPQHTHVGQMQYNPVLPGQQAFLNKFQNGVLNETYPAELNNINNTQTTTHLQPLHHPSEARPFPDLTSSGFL

`CC(C)C#N`: the outcome in experiment [1], in experiment [2], in experiment [3], in [4], in experiment [5] and in [6] was inactive. Also, the result in [7], in experiment [8], in experiment [9], in experiment [10], in experiment [11] and in [12] was inactive. Besides, the molecule was classed as inactive in [13], in experiment [14], in [15] and in experiment [16].

Regarding `CC(C)CCCCCCCOC(=O)c1ccccc1C(=O)OCCCCCCCC(C)C`, the molecule was called inactive in experiment [1], in experiment [3], in [5], in experiment [6], in [7] and in experiment [17]. Besides, the molecule was called inactive in experiment [9], in [10], in [12], in [14], in experiment [15] and in [18]. In addition, the molecule was classed as inactive in experiment [19] and in [16].

For `CC(=O)/C=C/c1ccccc1`, the molecule was called inactive in experiment [1], in experiment [3], in experiment [5], in experiment [6], in [7] and in experiment [8]. In addition, the result in experiment [9], in experiment [10], in experiment [12], in experiment [13], in experiment [15] and in experiment [19] was inactive. Besides, the AC50 in [2] is 50 µM (active); in [4], 69.4 µM (active); in experiment [20], 37.8 µM (active); in experiment [17] it was 31.6 µM (active); in experiment [14], 33 µM (active).

As to `C[C@]12CC[C@H]3[C@@H](CC[C@@]45O[C@@H]4C(O)=C(C#N)C[C@]35C)[C@@H]1CC[C@@H]2O`, the molecule was classed as inactive in experiment [1], in [3], in experiment [6], in experiment [8], in experiment [9] and in experiment [10]. For the same molecule, the call in experiment [11], in experiment [12], in [18] and in experiment [16] was inactive. Moreover, the AC50 is 63.3 µM (active) in [4]; 64.5 µM (active) in [7]; 62.1 µM (active) in experiment [20]; 33.9 µM (active) in experiment [17]; 18.6 µM (active) in experiment [13]; 58.9 µM (active) in experiment [14]. Also, the AC50 in [15] is 63.3 µM (active); in [19], 27.4 µM (active).

Turning to `O=C1C(Cl)=C(Cl)C(=O)C(Cl)=C1Cl`, the result in [2], in experiment [3], in [5], in experiment [6], in experiment [17] and in [9] was inactive. In addition, the call in experiment [10], in experiment [11], in experiment [12], in experiment [15], in [18] and in experiment [19] was inactive. In addition, the result in experiment [16] was inactive. In addition, the AC50 was 137 µM (active) in experiment [4], 100 µM (active) in experiment [7], 34.6 µM (active) in [13] and 48.7 µM (active) in [14].

The AC50 is the concentration giving half of the maximal activity seen.
